Reference: PubChem BioAssay AID2535 (National Center for Advancing Translational Sciences (NCATS), 2010)
Calls of active or inactive are those of the source. Calls come from the whole dose curve; as a rule, active = well fitted curve in the direction sought with a large enough effect; inconclusive = small, poorly fitted or top-dose-only effect, or effect the other way, or another doubt; inactive = no such curve, though single readings can be large or run the other way.

Target: Pyruvate kinase PKLR (Homo sapiens) (UniProt P30613)
Experiment: Secondary Concentration-Response Assay for Activators of Human Liver Pyruvate Kinase: for Probe SAR
Details: purified hPK-L, ATP production, Kinase-Glo luminescence; series mostly up to 58.3 µM
Source text: NIH Chemical Genomics Center [NCGC]
Matthew G. Vander Heiden, M.D., Ph.D. [Harvard Medical School, 77 Avenue Louis Pasteur, Boston, MA 02115]
Human pyruvate kinase liver (hPK-L) enzyme was supplied as a highly purified (>95% pure) preparation from Harvard Medical School and assayed for its ability to generate ATP from ADP using phosphoenolpyruvate (PEP) as a substrate. ATP generation was detected in a coupled reaction by luciferase-mediated luminescence, an ATP-dependent process. Pyruvate kinase substrates, PEP and ADP, were present in the assay at Km and approximately 10-fold below Km respectively. The enzyme was assayed at an intermediate level of activity to screen for both inhibitors and activators.
NCGC Assay Protocol Summary for L-isoform:
Three uL of substrate mix (at r.t.) in assay buffer (50 mM Imidazole pH7.2, 50 mM KCl, 7 mM MgCl2, 0.01% Tween 20, 0.05% BSA) was dispensed into white solid bottom 1,536 well microtiter plates so that the final concentrations of substrates in the assay were 0.1 mM ADP and 0.5 mM PEP. 23 nL of compound were delivered by a pin tool and 1 uL of enzyme mix (final concentration of 0.1 nM) in assay buffer (4 degree Celsius) was added. Plates were incubated at room temperature for 1 hour. Two uL of detection mix (Kinase-Glo, Promega; at 4 degree Celsius protected from light) was added and luminescence read by a ViewLux (Perkin Elmer) at 1 second exposure/plate. Data were normalized to the uninhibited (row 31). Additionally, a no enzyme and 5-fold enzyme control was dispensed in row 32, split equally between the two conditions.

Pyruvate kinase PKLR (Homo sapiens), sequence (P30613 whole entry, looked up): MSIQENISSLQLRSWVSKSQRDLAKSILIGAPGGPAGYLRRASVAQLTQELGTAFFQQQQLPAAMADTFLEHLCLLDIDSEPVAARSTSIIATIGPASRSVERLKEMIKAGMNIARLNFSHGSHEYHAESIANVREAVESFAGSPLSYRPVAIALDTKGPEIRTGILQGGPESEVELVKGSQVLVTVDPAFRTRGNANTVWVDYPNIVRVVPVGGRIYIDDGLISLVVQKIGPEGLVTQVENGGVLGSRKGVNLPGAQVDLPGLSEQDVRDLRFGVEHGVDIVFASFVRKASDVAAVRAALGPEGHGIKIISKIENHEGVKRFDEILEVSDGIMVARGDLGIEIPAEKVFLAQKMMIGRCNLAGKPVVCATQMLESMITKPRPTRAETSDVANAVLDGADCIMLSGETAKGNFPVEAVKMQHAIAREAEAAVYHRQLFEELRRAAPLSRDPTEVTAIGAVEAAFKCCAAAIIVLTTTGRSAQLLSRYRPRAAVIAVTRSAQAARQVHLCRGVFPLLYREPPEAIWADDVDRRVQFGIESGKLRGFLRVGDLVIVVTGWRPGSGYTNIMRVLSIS

outcome, inactive:
COc1ccccc1N1C(=O)c2ccccc2C1=O
Cc1ccc(-c2nc3ccccn3c2Nc2ccc(F)cc2)o1
COc1ccccc1NS(=O)(=O)c1ccc2c(c1)CCC(=O)N2
Cc1ccc(NS(=O)(=O)c2ccc3c(c2)CCN(C(=O)C(F)(F)F)C3)cc1C
Cc1ccc(NS(=O)(=O)c2cc3c(cc2Cl)NC(=O)C3)cc1C
CC(=O)N1CCCc2cc(S(=O)(=O)Nc3ccc(C)c(C)c3)ccc21
COc1ccc(-c2nc3cccc(C)n3c2Nc2ccc(C)cc2)cc1
O=C1CCc2cc(S(=O)(=O)Nc3ccccc3-c3ccccc3)ccc2N1
Cc1cc(N2C(=O)c3ccccc3C2=O)n[nH]1
O=C1c2ccccc2C(=O)N1c1cccc(=O)[nH]1
CCCCN1C(=O)c2ccccc2C1=O
COc1cccc(N2C(=O)c3ccccc3C2=O)c1
Cc1ccc(NS(=O)(=O)c2cc3c(cc2-c2ccccc2)NC(=O)CO3)cc1C
Cc1ccc(Nc2c(-c3ccc(C)s3)nc3cccc(C)n23)cc1
O=C1c2ccccc2C(=O)N1c1cc(=O)c2ccccc2[nH]1
Cc1ccc(NS(=O)(=O)c2cc3c(cc2-c2ccco2)NC(=O)CO3)cc1C
Cc1ccc(NS(=O)(=O)c2ccc3c(c2)N(C)C(=O)CO3)cc1C
Cc1ccc2nc(-c3ccc(C)o3)c(Nc3ccccc3)n2c1
Cc1ccc(NS(=O)(=O)c2ccc3c(c2)CCC(=O)N3)cc1C
O=C1c2ccccc2C(=O)N1c1cccc(Cl)c1
O=C1c2ccccc2C(=O)N1c1ccc2ccccc2n1
Cc1ccc(NS(=O)(=O)c2ccc3c(c2)CCC(=O)N3)cc1Cl
Cc1ccc(NS(=O)(=O)c2ccc3[nH]c(=O)[nH]c3c2)cc1C
Cc1ccc(NS(=O)(=O)c2ccc3ccccc3c2)cc1C
O=C1c2ccccc2C(=O)N1c1ccccc1O
Cc1ccc(NS(=O)(=O)c2cc3c(cc2Cl)CCC(=O)N3)cc1Cl
Cc1ccc(NS(=O)(=O)c2cc3c(cc2N(C)C)NC(=O)CC3)cc1C
Cc1ccc(NS(=O)(=O)c2ccc3c(c2)CCC(=O)N3)cc1F
O=C1c2ccccc2C(=O)N1c1cccnc1
Cc1ccc(NS(=O)(=O)c2cccc(F)c2)cc1C
O=C1c2ccccc2C(=O)N1c1ccc(Cl)cc1
O=C1c2ccccc2C(=O)N1Cc1cccnc1
COc1ccc(S(=O)(=O)Nc2ccc(C)c(C)c2)cc1
O=S1(=O)N=C(Oc2ccccc2Cl)c2ccccc21
Cc1ccc(NS(=O)(=O)c2cc3c(cc2/C=C/c2ccccc2)NC(=O)CO3)cc1C
Cc1ccc(Nc2c(-c3ccc(C)o3)nc3cccc(C)n23)cc1
Cc1cc(NS(=O)(=O)c2ccc3c(c2)CCC(=O)N3)ccc1Cl
Cc1c(Cl)cccc1NS(=O)(=O)c1cc2c(cc1Cl)CCC(=O)N2
COc1ccc(N2C(=O)c3ccccc3C2=O)cc1
O=C1CCc2cc([S+](=O)([O-])Nc3ccc(N[S+](=O)([O-])c4ccc5c(c4)CCC(=O)N5)cc3)ccc2N1
